Reference: PubChem BioAssay (NCI)
About 83,000 compounds went through this panel and 20% of them were active in at least one assay; those are over-represented in the sample as a whole.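 Cell lines were cultured in 96-well plates, exposed to a single compound concentration, and assessed for percent growth 48 hours later.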 Calls of active or inactive are those of the source. Rule for the calls: active = growth percent below 10; inactive = the rest.

Columns and labels:
Assay in all cases: NCI-60 one-dose screen, 48 h (100 = growth as untreated, 0 = no growth, -100 = all killed)
Conditions in all cases: 10 µM unless noted
T-47D breast = system: T-47D breast
BT-549 breast = system: BT-549 breast
MDA-MB-435 melanoma = system: MDA-MB-435 melanoma
SW-620 colon = system: SW-620 colon
MCF7 breast = system: MCF7 breast
HCT-116 colon = system: HCT-116 colon
HCC-2998 colon = system: HCC-2998 colon
KM12 colon = system: KM12 colon

Measured: growth

COc1ccc(/C=N/NC(=O)c2ccc(-n3cc(-c4ccccc4)nn3)cc2)cc1OC
inactive: T-47D breast 98.3% | BT-549 breast 92.9% | MDA-MB-435 melanoma 98.4% | SW-620 colon 116% | MCF7 breast 75.3% | HCT-116 colon 92.7% | HCC-2998 colon 113% | KM12 colon 104%

O=C(CN1C(=O)NC2NC(=O)NC21)N/N=C/c1ccccc1[N+](=O)[O-] (stereo unspecified)
inactive: T-47D breast 104% | BT-549 breast 97.9% | MDA-MB-435 melanoma 104% | SW-620 colon 105% | MCF7 breast 85.1% | HCT-116 colon 107% | HCC-2998 colon 118% | KM12 colon 104%

CCOC(=O)n1cc(-c2nonc2-c2cn(C(=O)OCC)c3ccc(Br)cc23)c2ccccc21
inactive: T-47D breast 52.9% | BT-549 breast 98.3% | MDA-MB-435 melanoma 99.9% | SW-620 colon 85.8% | MCF7 breast 69.6% | HCT-116 colon 62.7% | HCC-2998 colon 86.9% | KM12 colon 72.7%

CN1C(=O)/C(=C\c2nc([P+](c3ccccc3)(c3ccccc3)c3ccccc3)c(N3CCOCC3)o2)SC1=S
inactive: T-47D breast 79.4% | BT-549 breast 26.5% | MDA-MB-435 melanoma 60% | SW-620 colon 96.2% | MCF7 breast 85.8% | HCT-116 colon 65.4% | HCC-2998 colon 78% | KM12 colon 43.2%

CCOC(=O)c1c2c(n3cccc(F)c13)C(=O)c1ncccc1C2=O
active: SW-620 colon -7.69% | MCF7 breast -23.1% | HCT-116 colon -10.7%
inactive: T-47D breast 54.5% | BT-549 breast 21.7% | MDA-MB-435 melanoma 13.1% | HCC-2998 colon 25% | KM12 colon 19%

Nc1n[nH]c2cccc(C#Cc3cccc(NC(=O)c4cc(F)cc(C(F)(F)F)c4)c3)c12
inactive: T-47D breast 67.3% | BT-549 breast 79.6% | MDA-MB-435 melanoma 71.2% | SW-620 colon 62.5% | MCF7 breast 68.4% | HCT-116 colon 29.9% | HCC-2998 colon 70.8% | KM12 colon 83.3%

CCCCNC(=O)CC1=C(C)/C(=C/c2[nH]c(-c3ccc[nH]3)cc2OC)N=C1C
active: HCT-116 colon 3.1%
inactive: T-47D breast 32.6% | BT-549 breast 41.7% | MDA-MB-435 melanoma 20.2% | SW-620 colon 12.5% | MCF7 breast 22.3% | HCC-2998 colon 33.8% | KM12 colon 13.4%

O=C(Nc1ccccc1O)c1ccc(CNC(=O)c2sccc2Nc2ccnc(C(F)(F)F)c2)cc1
inactive: T-47D breast 40.1% | BT-549 breast 59.5% | MDA-MB-435 melanoma 39.3% | SW-620 colon 41.9% | MCF7 breast 30.1% | HCT-116 colon 26.3% | HCC-2998 colon 65.4% | KM12 colon 60.9%

CS(=O)(=O)Nc1cc(-c2ccc3ncnc(Nc4ccc5c(cnn5Cc5cccc(F)c5)c4)c3c2)cnc1Cl
active: T-47D breast -24.6% | BT-549 breast -13.5% | MDA-MB-435 melanoma 8.98% | MCF7 breast 0.881% | HCT-116 colon 4.08% | HCC-2998 colon 2.5%
inactive: SW-620 colon 18.4% | KM12 colon 13.9%

CCO/C=N/C1=C(C#N)C(c2ccc(Cl)cc2)c2sc3c(F)cccc3c2O1 (stereo unspecified)
active: MDA-MB-435 melanoma -30.4%
inactive: T-47D breast 54.8% | BT-549 breast 68.8% | SW-620 colon 35.5% | MCF7 breast 26% | HCT-116 colon 54.2% | HCC-2998 colon 84.2% | KM12 colon 42.2%

COc1ccc(OC)c(/C=N/Nc2ncnc3c2c(C)nn3C)c1
inactive: T-47D breast 84.6% | BT-549 breast 101% | MDA-MB-435 melanoma 105% | SW-620 colon 107% | MCF7 breast 85.2% | HCT-116 colon 109% | HCC-2998 colon 102% | KM12 colon 103%

CNc1nnc2n(-c3ccccc3)c(=O)c3cnn(-c4ccccc4)c3n12
inactive: T-47D breast 37.1% | BT-549 breast 74% | MDA-MB-435 melanoma 98.2% | SW-620 colon 105% | MCF7 breast 86.7% | HCT-116 colon 77.7% | HCC-2998 colon 112% | KM12 colon 87.4%

COc1cc(OC)c(NC(=O)c2cc3ccccc3cc2O)cc1Cl
inactive: T-47D breast 78.7% | MDA-MB-435 melanoma 22.7% | SW-620 colon 21.9% | MCF7 breast 76.1% | HCT-116 colon 18.1% | HCC-2998 colon 61.9% | KM12 colon 18.5%
active: BT-549 breast -25.9%

CCN1C(=O)N(CC)C2C1NN=c1s/c(=C\c3ccccc3F)c(=O)n12 (stereo unspecified)
inactive: T-47D breast 55.2% | SW-620 colon 18.2% | MCF7 breast 15.2% | HCC-2998 colon 12.8%
active: BT-549 breast 7.28% | MDA-MB-435 melanoma -37.4% | HCT-116 colon 7.85% | KM12 colon 4.31%

c1ccc2cc(C[n+]3ccn(CCCCCCCCCCn4cc[n+](Cc5ccc6ccccc6c5)c4)c3)ccc2c1
inactive: MDA-MB-435 melanoma 18.2% | SW-620 colon 23.2% | MCF7 breast 15.7% | HCT-116 colon 13.3% | HCC-2998 colon 25.2%
active: T-47D breast -0.597% | BT-549 breast -39.6% | KM12 colon -5.93%

CCCCCCCC[C@@H]1N[C@@H](C(=O)OC)Cc2c1[nH]c1ccccc21
inactive: T-47D breast 92.7% | BT-549 breast 105% | MDA-MB-435 melanoma 99.8% | SW-620 colon 94.6% | MCF7 breast 92% | HCT-116 colon 95.7% | HCC-2998 colon 107% | KM12 colon 99.7%

O=C(Cn1cc(CSc2nc3ccccc3o2)nn1)Nc1ccc(F)cc1F
inactive: T-47D breast 116% | BT-549 breast 113% | MDA-MB-435 melanoma 114% | SW-620 colon 112% | MCF7 breast 92.5% | HCT-116 colon 109% | HCC-2998 colon 111% | KM12 colon 116%

Cc1cc(C)c2c(c1)N(C)c1ncnc(-n3cnc4cc(C)ccc43)c1CC2C (stereo unspecified)
active: MDA-MB-435 melanoma 8.39%
inactive: T-47D breast 28.8% | BT-549 breast 29.8% | SW-620 colon 21.4% | MCF7 breast 17.1% | HCT-116 colon 11.1% | HCC-2998 colon 52.1% | KM12 colon 22.7%

CCN(CC)CCn1c2ccc(OC)cc2c2sc3cc(OC)ccc3c(=O)c21
inactive: T-47D breast 48.5% | BT-549 breast 61.7% | MDA-MB-435 melanoma 35.7% | HCC-2998 colon 35.7% | KM12 colon 22.4%
active: SW-620 colon 8.87% | MCF7 breast 4.61% | HCT-116 colon 4.6%

O=C1Nc2ccccc2/C1=C/c1nc2ccccc2c(=O)[nH]1
inactive: T-47D breast 71.5% | BT-549 breast 95% | MDA-MB-435 melanoma 104% | SW-620 colon 102% | MCF7 breast 60.2% | HCT-116 colon 76.7% | HCC-2998 colon 102% | KM12 colon 96.4%

O=C(O)CCCN1C(=O)/C(=C/c2cn(-c3ccccc3)nc2-c2ccc([N+](=O)[O-])cc2)SC1=S
inactive: T-47D breast 61.6% | BT-549 breast 55.1% | MDA-MB-435 melanoma 48.6% | SW-620 colon 65.7% | MCF7 breast 52.3% | HCT-116 colon 36.9% | HCC-2998 colon 64.6% | KM12 colon 54.1%

CCN(CC)CCn1c2ccc(O)cc2c2sc3cc(O)ccc3c(=O)c21
inactive: T-47D breast 50.4% | BT-549 breast 62.1% | MDA-MB-435 melanoma 40.5% | SW-620 colon 15.5% | HCT-116 colon 12.1% | HCC-2998 colon 42.3% | KM12 colon 29.4%
active: MCF7 breast 8.08%

Cc1ccc(C(=O)c2ccc(CC(=O)N/N=C/c3ccccc3O)n2C)cc1
inactive: T-47D breast 75.6% | BT-549 breast 85.1% | MDA-MB-435 melanoma 83.2% | SW-620 colon 89.6% | MCF7 breast 81.5% | HCT-116 colon 92.1% | HCC-2998 colon 92.1% | KM12 colon 80.4%

C=C(C)[C@@H]1CCC[C@]2(COS(=O)(=O)c3ccc(C)cc3)CC[C@]3(C)[C@@H](CC[C@@H]4[C@@]5(C)CCCNC(C)(C)[C@@H]5CC[C@]43C)[C@@H]12
active: MDA-MB-435 melanoma -25.3% | SW-620 colon -69.4% | MCF7 breast -32.6% | HCT-116 colon -82.8% | HCC-2998 colon -75.8% | KM12 colon -25.2%
inactive: T-47D breast 59.6% | BT-549 breast 83.7%

CC(=O)c1c(C)nc2ccccc2c1/C=C/c1ccc(F)cc1
inactive: T-47D breast 53.8% | BT-549 breast 87.1% | MDA-MB-435 melanoma 103% | SW-620 colon 97.1% | MCF7 breast 77.3% | HCT-116 colon 74.6% | HCC-2998 colon 99% | KM12 colon 90.7%

COc1ccc(NC(=O)c2sc3nc(C)c(C(=O)/C=C/c4ccccc4)cc3c2N)cc1
inactive: T-47D breast 57.7% | BT-549 breast 50% | MDA-MB-435 melanoma 15.7% | MCF7 breast 14.9% | HCT-116 colon 12.3% | HCC-2998 colon 25.2% | KM12 colon 18.7%
active: SW-620 colon 2.56%

CCOC(=O)C1=C(c2ccccc2)N=C2SC=C(c3ccc(Cl)cc3)N2C1c1ccc(Cl)cc1 (stereo unspecified)
inactive: T-47D breast 52.4% | BT-549 breast 87.5% | MDA-MB-435 melanoma 93.2% | SW-620 colon 81.8% | MCF7 breast 69.5% | HCT-116 colon 63% | HCC-2998 colon 86.2% | KM12 colon 72.5%

CN1CCN(c2cc(Nc3cc(C4CC4)[nH]n3)nc(Nc3ccc(CC(=O)NCc4cccc(F)c4)cc3)n2)CC1
inactive: T-47D breast 64.5% | BT-549 breast 43.2% | MDA-MB-435 melanoma 24.9% | SW-620 colon 11.5% | MCF7 breast 20% | HCC-2998 colon 35.1%
active: HCT-116 colon 8.53% | KM12 colon 9.2%

COC1=CC(c2ccc[nH]2)=N/C1=C\c1[nH]c(C)c(CC(=O)NCc2ccccc2)c1C
active: HCT-116 colon 2.09% | KM12 colon -46.1%
inactive: T-47D breast 15.1% | BT-549 breast 40.2% | MDA-MB-435 melanoma 15.9% | SW-620 colon 20.6% | MCF7 breast 11% | HCC-2998 colon 13.9%

O=C(CSc1nc2sc3c(c2c(=O)n1-c1ccccc1)CCCCC3)N/N=C/c1cccc([N+](=O)[O-])c1
inactive: T-47D breast 64.1% | BT-549 breast 38.1% | MDA-MB-435 melanoma 72.9% | SW-620 colon 52.4% | MCF7 breast 45.9% | HCC-2998 colon 98% | KM12 colon 47.6%
active: HCT-116 colon 4.84%

CC(C)Cn1cnc2c(=O)[nH]c(N)nc21
inactive: T-47D breast 85.3% | BT-549 breast 98.5% | MDA-MB-435 melanoma 109% | SW-620 colon 106% | MCF7 breast 86.7% | HCT-116 colon 101% | HCC-2998 colon 104% | KM12 colon 106%

CCCNC(=O)Nc1ccc2cc3ccc(NC(=O)NCCC)cc3nc2c1
inactive: T-47D breast 46.6% | BT-549 breast 82.1% | MDA-MB-435 melanoma 77.4% | SW-620 colon 92% | MCF7 breast 62.6% | HCT-116 colon 76.3% | HCC-2998 colon 98.4% | KM12 colon 70.9%
